{
  "source": "PubChem BioAssay (Tox21)",
  "note": "Where “and” joins values, the source holds several entries; their conditions need not be identical. Equal entries are not always repeated. Records with an inconclusive call do not appear. Where a call stands in place of a potency, no number is given. Where a structure was tested more than once in an assay, its records may differ in their call. Calls of active or inactive are those of the source. The call rests on the fitted dose curve. Potency means the concentration at half of the fitted maximal effect.",
  "data": [
    {"assay": "qHTS assay to identify small molecule antagonists of the sonic hedgehog signaling (Shh) pathway (AID 1259369); further: nearly all actives have a fitted effect of over 45% in size", "settings": "NIH/3T3 Gli1-Luc reporter, Shh antagonist, luminescence 24 h; series mostly up to 92.4 µM; activity change, negative = inhibition: at the top concentration", "description": "U.S. Tox21 Program National Center for Advancing Translational Sciences [NCATS] NIH Chemical Genomics Center [NCGC] U.S. Environmental Protection Agency [EPA] National Institutes of Environmental Health Sciences [NIEHS] National Toxicology Program [NTP] U.S. Food and Drug Administration [FDA] Tox21 Assay Overview: The sonic hedgehog (Shh) pathway is essential for normal embryonic development. Dysregulation of the Shh pathway can cause severe developmental defects in organs. Therefore chemicals that interfere with the pathway are potential developmental toxicants. A cell line designated 3T3Gli1-Luc (DMB/OARSA/CFSAN/FDA, Laurel, MD), a NIH/3T3 derived clone containing stably integrated Gli1-Luc reporter is used to detect chemical interference of the Shh pathway, by changes in the expression of the firefly Luc gene under the control of the Gli1 transcriptional response element. This cell line was used to screen Tox21 libraries for identifying and prioritizing the potential developmental toxicants that interfere Shh pathway. Conditioned medium-stimulated mode was used to screen for chemicals inhibiting Shh signaling.\nTox21 Assay Protocol Summary: 3T3 Gli1-Luc cells were dispensed at 2,000 per well in 5uL of culture medium into white solid bottom 1536-well plates (Greiner Bio-One, Monroe, NC) using a Multidrop Combi (Thermo Scientific, Waltham, MA) dispenser. The assay plates were incubated at 37 C and 5% CO2 for 4hr, and then 23nL of compounds dissolved in DMSO and positive control were transferred using a Pintool station (Wako, San Diego, CA). The compound transfer was followed by the addition of 1ul conditioned medium or assay buffer using two separate tips of Flying Reagent Dispenser (FRD, Aurora Discovery, San Diego, CA). The assay plates were incubated at 37C and 5% CO2 for 24hr. For luciferase read, 4uL of Amplite Luciferase reporter gene assay reagent (AAT Bioquest, Inc. Sunnyvale, CA) was added to each well of the assay plates using FRD and incubated at room temperature for 30min. The luminescence signal was measured using a ViewLux plate reader (Perkin Elmer, Shelton, CT).", "values": [
      {"smiles": "CC(C)NCC(O)COc1cccc2ccccc12", "note": "(stereo not given)", "Potency": "24.3 µM (active)"},
      {"smiles": "C=C(C#N)C(=O)OCC", "Potency": "inactive and 15.4 µM (active)"},
      {"smiles": "O=[N+]([O-])c1cc(N(CCO)CCO)ccc1NCCO", "Potency": "inactive"},
      {"smiles": "Cc1cc(NS(=O)(=O)c2ccc(N)cc2)no1", "activity change, negative = inhibition": "17% (inactive)"},
      {"smiles": "CC1=C(/C=C/C(C)=C/C=C/C(C)=C/CO)C(C)(C)CCC1", "Potency": "15.5 µM (active)"},
      {"smiles": "OCC#CCO", "Potency": "inactive"},
      {"smiles": "CCCCCCC(C)(C)S", "Potency": "inactive"},
      {"smiles": "C=C1CC[C@H](O)CC1=C/C=C1\\CCC[C@]2(C)[C@@H]([C@H](C)/C=C/[C@H](C)C(C)C)CC[C@@H]12", "Potency": "4.81 µM (active) and 17.2 µM (active)"},
      {"smiles": "CCC(=O)O", "Potency": "inactive"},
      {"smiles": "CCCCC(CC)COC(=O)CCCCCCCC(=O)OCC(CC)CCCC", "note": "(stereo not given)", "Potency": "15.4 µM (active) and inactive"},
      {"smiles": "OC[C@@H](O)[C@H](O)[C@H](O)[C@@H](O)CO", "Potency": "inactive"},
      {"smiles": "O=C(Cl)c1c(Cl)c(Cl)c(C(=O)Cl)c(Cl)c1Cl", "Potency": "inactive"},
      {"smiles": "CN(CCOc1ccc(CC2SC(=O)NC2=O)cc1)c1ccccn1", "note": "(stereo not given)", "activity change, negative = inhibition": "-3.83% [at 42.5 µM] (inactive)"},
      {"smiles": "C=C1C2CCC(C2)C1(C)C", "note": "(stereo not given)", "Potency": "inactive"},
      {"smiles": "CC(C)(C)C(=O)C1C(=O)c2ccccc2C1=O", "Potency": "68.6 µM (active)"},
      {"smiles": "CS(=O)(=O)c1ccc([C@@H](O)[C@@H](CO)NC(=O)C(Cl)Cl)cc1", "Potency": "inactive"},
      {"smiles": "O=C(c1ccc(O)cc1)c1ccc(O)cc1O", "Potency": "55 µM (active)"},
      {"smiles": "CN(C)c1ccc(C(=N)c2ccc(N(C)C)cc2)cc1", "Potency": "2.4 µM (active) and 11.7 µM (active)"},
      {"smiles": "c1ccc2ccccc2c1", "Potency": "inactive"},
      {"smiles": "O=S(=O)(O)c1cc(S(=O)(=O)O)c2c(N=Nc3ccccc3)c(O)ccc2c1", "Potency": "inactive"},
      {"smiles": "Oc1ccc2ccccc2c1", "Potency": "5.58 µM (active) and 9.69 µM (active)"},
      {"smiles": "C[C@@H](O)[C@H]1C(=O)N2C(C(=O)O)=C(S[C@@H]3CN[C@H](C(=O)N(C)C)C3)[C@H](C)[C@H]12", "Potency": "inactive"},
      {"smiles": "CCOC(=O)C1OC1c1ccccc1", "note": "(stereo not given)", "Potency": "inactive"},
      {"smiles": "C[C@@H]1O[C@@H](OC[C@H]2O[C@@H](Oc3c(-c4ccc(O)c(O)c4)oc4cc(O)cc(O)c4c3=O)[C@H](O)[C@@H](O)[C@@H]2O)[C@H](O)[C@H](O)[C@H]1O", "Potency": "inactive"},
      {"smiles": "NC(=O)/N=N/C(N)=O", "Potency": "inactive"},
      {"smiles": "O=C1CCCCC1", "Potency": "inactive"},
      {"smiles": "CCCCC(CC)COC(=O)/C=C\\C(=O)OCC(CC)CCCC", "note": "(stereo not given)", "Potency": "inactive"},
      {"smiles": "CCCCNC(N)=O", "Potency": "inactive"},
      {"smiles": "CCc1ccc(O)cc1", "Potency": "inactive"},
      {"smiles": "O=C1O[C@H](CO)[C@@H](O)[C@H](O)[C@H]1O", "Potency": "inactive"},
      {"smiles": "CCC(C)C=O", "note": "(stereo not given)", "Potency": "inactive"},
      {"smiles": "C=C(C)C(=O)OCCCCCCCCCCCC", "Potency": "inactive"},
      {"smiles": "C=CC(=O)OCCCCCCCC(C)C", "Potency": "inactive"},
      {"smiles": "CS(=O)(=O)Nc1ccc([N+](=O)[O-])cc1Oc1ccccc1", "Potency": "inactive"},
      {"smiles": "Oc1ccc(OCc2ccccc2)cc1", "Potency": "inactive"},
      {"smiles": "CC(=O)[C@@]1(O)CC[C@H]2[C@@H]3CCC4=CC(=O)CC[C@]4(C)[C@H]3CC[C@@]21C", "activity change, negative = inhibition": "-26.8% [at 42.5 µM] (inactive)"},
      {"smiles": "CCCCCCCCCCCCN", "Potency": "inactive"},
      {"smiles": "NCc1cccc(CN)c1", "Potency": "inactive"},
      {"smiles": "COC(=O)c1ccc(C(=O)OC)cc1", "Potency": "982 nM (active) and inactive"},
      {"smiles": "OCCOCCOCCOCCO", "Potency": "inactive"}
    ]}
  ]
}
